HCMV antiviral: blocks human cytomegalovirus replication. HFF cells, HCMV-luciferase reporter, 72 h; hits give low values. activity change, negative = inhibition, % at 57.5 µM. 4.5% of 410,000 active. AID 1259415; in the data active = activity change below about -60%; inconclusive = no clear call, values can overlap the other calls; inactive = above about -39%
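After 16 h attachment at 37C, HFF cells received test compound and HCMV-luciferase (1 PFU/cell); reporter luminescence read 72 h later, data normalized against buffer-only and known inhibitor Salinomycin.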
CHX counter: counter-screen for Shiga toxin inhibitors: cycloheximide protein synthesis inhibition; max response, %; 12% of 300,000 active; cell reporter, cycloheximide protein synthesis inhibition counterscreen; AID 2314; in the data active = max response mostly above about 13%, no sharp cut-off; inactive = mostly below about 14%; note: read at 38.3 µM for the half of the compounds with a filed dose
Shiga toxin inh: inhibitors of Shiga toxin in Vero cells; Vero cells, Shiga toxin protein synthesis inhibition reporter; inhibition, % at 38.7 µM; 9.2% of 290,000 active; AID 2315; in the data active = inhibition mostly above about 28%, no sharp cut-off; inactive = mostly below about 43%
HCV inhibitor: inhibitors of hepatitis C virus infection; Huh7.5.1 HCVcc-Cre infection, luciferase reporter, 44 h; Potency, µM (highest dose often 41.8 µM), most hits filed as inhibitors; 3.4% of 340,000 active
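Compounds are dispensed onto cells plated 4 h earlier at 1,000 per well, with HCVcc-Cre virus (about 0.5 moi) added next. Following 44 h of culture, luminescent signal is measured for 15 sec after 15 min with substrate at room temperature.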
Pf growth 96h: P. falciparum growth inhibition at 96 hour, primary screen for plastid delayed-death inhibitors; P. falciparum luciferase reporter growth, 96 h; Potency, µM (titrated, usually from 28.7 µM), most hits filed as inhibitors; 6.9% of 320,000 active
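Erythrocytes infected with luciferase-expressing P. falciparum were dispensed at 2% hematocrit and 0.05% parasitemia (final), then incubated with compounds 96 hours at 37 C in 5% CO2. Luminescence after detection reagent addition reported growth.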
Pf growth 48h: inhibits P. falciparum growth in the first generation, 48 h. P. falciparum luciferase growth in erythrocytes, 48 h. Potency, µM (series often up to 28.7 µM), hits mostly inhibitors. 5.9% of 310,000 active
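In quantitative HTS format, infected erythrocytes bearing luciferase-reporter parasites were treated for a single generation at 37 C. Luminescence after adding detection reagent served as the growth measure.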
Hits are given with their value; i = inactive; ? = inconclusive; nt = not tested or not shown; + = active, no number; [ ] = dose if it differs, or a comment. Sampled rows, rich in hits. Any-hit rate of the full collection: about 21%. Unless noted, calls come from the whole dose curve; as a rule, active = well fitted inhibition curve with a large enough effect; inconclusive = small, poorly fitted or top-dose-only effect, or another doubt; inactive = no such curve, though single readings can be large or run the other way.

SMILES | HCMV antiviral | CHX counter | Shiga toxin inh | HCV inhibitor | Pf growth 96h | Pf growth 48h
Cc1nc(C)c(-c2ccc(SCC(=O)Nc3cccc(F)c3)nn2)s1 | ? | i | i | 14.1µM | ? | i
COc1ccc(OCC(O)CN2CCN(CC(O)COc3ccc(OC)cc3)CC2)cc1 (stereo not drawn) | i | i | i | ? | ? | i
CCOC(=O)C(C)n1cnc2c(nnn2-c2ccc(OC)cc2)c1=O (stereo not drawn) | i | 32 | 86 | i | i | i
OC(COCc1ccccc1)CN1CCCCC1 (stereo not drawn) | i | i | i | i | i | i
CCOc1ccccc1CNC(=O)c1oc2c(c1C)-c1nn(Cc3cccc(Cl)c3)cc1CC2 | i | nt | nt | nt | nt | nt
Cn1c(CCN2CCN(c3ccccn3)CC2)nc2cc(NS(=O)(=O)c3ccccc3)ccc21 | + | i | i | 10µM | ? | ?
Cc1nc(C)c(-c2ccc(SCc3cccc(F)c3)nn2)s1 | i | 20.6 | i | ? | i | i
COc1ccc(COC[C@H](C)[C@H](O)[C@@H](C)[C@H]2OC(=O)[C@@H]2C)cc1 | i | i | i | i | nt | nt
Cc1ccc(S(=O)(=O)N2C[C@H]3[C@H]4C(=O)N(c5ccccc5)C(=O)[C@H]4C[C@H](OC(=O)Nc4c(C)noc4C)[C@@]3(O)C2)cc1 | i | nt | nt | nt | nt | nt
Clc1cccc(Cl)c1C1N2CCCN12 (stereo not drawn) | -63 | i | i | i | nt | i
COC(=O)c1cc2sc(C)cc2n1CC(=O)Nc1ccc(C)cc1Cl | i | nt | nt | nt | nt | nt
OC(COc1ccc(OCC(O)CN2CCCCCC2)cc1)CN1CCCCCC1 (stereo not drawn) | nt | i | i | 7.1µM | i | ?
COc1ccc(/C(N)=N/OC(=O)c2ccc3c(c2)OCO3)cc1 | i | 51.9 | 45.7 | ? | i | ?
Cc1ncc(CO)c(/C=N/NC(=S)Nc2ccc(F)cc2)c1O | i | i | i | i | 13.1µM | i
Fc1ccccc1NC(=S)N/N=C/c1ccccc1Br | i | 22 | i | i | nt | i
CC(=O)Nc1ccc(NC(=O)CSCc2ccccc2Cl)cc1 | i | nt | nt | i | nt | nt
O=c1ccn(C2OC(COP(=O)(O)OC3C(CO)OC(n4ccc(=O)[nH]c4=O)C3O)C(O)C2O)c(=O)[nH]1 (stereo not drawn) | nt | nt | nt | nt | i | i
COc1ccc(N(C(=O)Cn2nnc(-c3ccc(F)cc3)n2)C(C)C(=O)NC2CCCC2)cc1OC (stereo not drawn) | i | i | i | i | i | ?
CC1CN=C(Nc2cccc(S(=O)(=O)N(C)C)c2)S1 (stereo not drawn) | i | i | i | ? | i | i
COc1ccc(C2(C)NC(=O)N(CC(=O)Nc3ccc(-c4nc5ccc(C)cc5s4)cc3)C2=O)cc1 (stereo not drawn) | i | 64 | 112 | ? | i | i
O=C(NNC(=O)c1cccc(Cl)c1)NNC(=O)c1cccc(Cl)c1 | i | nt | nt | i | nt | nt
CCOC(=O)C(C)n1cnc2c(nnn2Cc2ccc(C)cc2)c1=O (stereo not drawn) | i | i | i | i | i | i
Cc1ccc(CN2C(=O)C(=O)c3cc(Br)cc(C)c32)cc1 | -103.1 | nt | nt | nt | nt | nt
O=[N+]([O-])c1ccc(/C=N/NC(=S)Nc2ccccc2F)o1 | i | 34 | i | i | i | i
CCN(CC)c1ccc(NC(=O)c2ccccc2F)cc1 | i | 37.8 | 71.2 | ? | i | i
SMILES | HCMV antiviral | CHX counter | Shiga toxin inh | HCV inhibitor | Pf growth 96h | Pf growth 48h
CCOC(=O)c1ccc(NC(=S)NCCCN2CCOCC2)cc1 | i | i | i | i | i | ?
CCCCN(C(=O)c1ccco1)C1CCS(=O)(=O)C1 (stereo not drawn) | i | nt | nt | i[8.37 µM] | ? | i
CCCN1CCC(=O)N(C(CSc2ccc(OC)cc2)CC(C)C)CC1 (stereo not drawn) | nt | 43.0 | 52.9 | nt | nt | nt
CC(C)c1ccc2[nH]c3c(c2c1)CCC/C3=N\NC(=O)c1ccncc1 | i | i | i | 0.355µM | ? | ?
Cc1cc(C)cc(N2C(=O)CN(Cc3sccc3C)C2=S)c1 | ? | i | i | i | ? | 9.3µM
OC1CCCN(CC(O)COc2ccc(-c3ccccc3)cc2)C1 (stereo not drawn) | i | 23 | 54 | ? | i | i
CCC(C(=O)OC)n1cnc2c(nnn2-c2ccc(OC)cc2)c1=O (stereo not drawn) | i | i | i | i | i | i
S=C(NCc1cccs1)Nc1ccccc1Cl | i | 24 | 44 | i | i | i
O=C(NCCCN1CCOCC1)c1cccc(S(=O)(=O)Nc2cc(Cl)ccc2Cl)c1 | i | i | i | i | i | i
COC(=O)C1=C(c2cccc(OCc3ccccc3)c2)C[C@@H]2CC[C@H]1N2C(=O)NCCN1CCOCC1 | i | nt | nt | i | 5.2µM | ?
N/C(=N\OC(=O)COc1ccc(Br)cc1Cl)c1cccnc1 | i | 45 | 93 | i | i | i
O=[N+]([O-])c1ccc(-c2nc(=S)c3c(o2)CCCC3)cc1 | -101.5 | 12.4 | i | i | i | i
CCOC(=O)c1cc2c(C)n(-c3ccc(N(C)C)cc3)c(C)c2cc(C(=O)OCC)c1=O | i | i | i | i | 3.29µM | ?
NC(=O)c1ccccc1Nc1nc(NCCO)nc(N2CCCC2)n1 | i | nt | nt | nt | nt | nt
Cc1ccc(-c2nc(C)sc2CC(=O)OCC(=O)Nc2ccc(F)c(Cl)c2)cc1 | i | nt | nt | i | nt | nt
CN(C)c1ccc(/C=C/c2cc[n+](C)c3ccccc23)cc1 | -98.5 | 26.7 | i | 11.2µM | ? | 1.04µM
O=C(CSc1nc2ccccc2nc1Cc1ccccc1)Nc1ccc2c(c1)OCO2 | i | nt | nt | nt | nt | nt
CCc1ccc(NC(=O)c2cnc3sc(N4CCCC4)nn3c2=O)cc1 | i | nt | nt | nt | nt | nt
Oc1ccc(NC(=S)N=Nc2c(O)[nH]c3ccccc23)cc1 | i | i | 51 | ? | i | i
COc1ccc(CNS(=O)(=O)c2ccc3c(c2)N(C(C)=O)CC(C)S3)cc1 (stereo not drawn) | -91 | i | i | ? | ? | i
O=C(COC(=O)c1ccccc1O)NCc1ccc2c(c1)OCO2 | i | nt | nt | i | nt | nt
Cc1ccc(C)c(N2CCN(C(=O)NCc3noc4ccccc34)CC2)c1 | i | nt | nt | nt | nt | nt
Cc1nc(C)c(-c2ccc(SCc3ccc([N+](=O)[O-])cc3)nn2)s1 | ? | i | i | 31.6µM | ? | i
C(#CCN1CCCCC1)COCc1ccccc1 | i | 17 | i | i | i | i
C[n+]1c(-c2ccccc2)sc2ccccc21 | i | i | i | i | i | ?
COC(=O)C1=C(c2ccc(OCc3ccccc3)cc2)C[C@@H]2CC[C@H]1N2C(=O)NCc1ccc2[nH]ccc2c1 | i | nt | nt | nt | nt | nt

Bioassay records as filed in PubChem BioAssay.
